The source of these data is ChEMBL document CHEMBL3433997, “St. Jude Leishmania screening dataset” (2016).

What all share (format): functional
Experiment [1] addresses Solute carrier family 2, facilitated glucose transporter member 1 (Homo sapiens) (UniProt P11166). As to the kind of experiment: ST_JUDE_LEISH: Cytotoxicity at 2uM final concentration against transgenic Leishmania Mexicana promastigotes LmGLUT1 that are glucose transport deficient and complemented with the human glucose transporter GLUT1. Activity is measured by DNA content using SYBR green in vitro.

In experiment [2] the target is Hexose transporter 1 (Plasmodium falciparum) (UniProt O97467). As to the kind of experiment: ST_JUDE_LEISH: Cytotoxicity at 2uM final concentration against transgenic Leishmania Mexicana promastigotes LmPfHT that are glucose transport deficient and complemented with the Plasmodium falciparum hexose transporter. Activity is measured by DNA content using SYBR green in vitro.

Experiment [3] has as its target Glucose transporter (Leishmania mexicana) (UniProt O61059). As to the kind of experiment: ST_JUDE_LEISH: Cytotoxicity at 2uM final concentration against transgenic Leishmania Mexicana promastigotes LmGT2 that are glucose transport deficient and complemented with the L. Mexicana glucose transporter 2. Activity is measured by DNA content using SYBR green in vitro.

SMILES strings stand for the structures.

Sequence of Solute carrier family 2, facilitated glucose transporter member 1 (Homo sapiens) (P11166 whole entry): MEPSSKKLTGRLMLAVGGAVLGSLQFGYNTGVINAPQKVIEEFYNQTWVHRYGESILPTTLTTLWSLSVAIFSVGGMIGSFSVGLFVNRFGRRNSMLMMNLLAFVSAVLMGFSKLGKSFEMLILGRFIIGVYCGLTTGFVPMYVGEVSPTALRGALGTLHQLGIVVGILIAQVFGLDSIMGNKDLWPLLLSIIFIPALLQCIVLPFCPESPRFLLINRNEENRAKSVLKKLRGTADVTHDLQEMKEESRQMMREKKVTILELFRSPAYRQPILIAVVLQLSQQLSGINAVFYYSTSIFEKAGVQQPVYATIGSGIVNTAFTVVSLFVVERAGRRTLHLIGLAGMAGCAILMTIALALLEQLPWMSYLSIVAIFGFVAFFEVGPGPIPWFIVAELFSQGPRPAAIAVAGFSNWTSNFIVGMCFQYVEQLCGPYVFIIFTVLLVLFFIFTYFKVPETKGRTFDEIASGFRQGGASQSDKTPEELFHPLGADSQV

For `COc1cccc(OC)c1OCCCON1C(=N)N=C(N)NC1(C)C`, the inhibition was found to be 1.91% in experiment [1], 1.49% in experiment [2] and 2.31% in experiment [3].

Consider `CC(Cc1ccc(NC(=O)c2ccc(CC(C)NCc3ccc(Cl)cc3)cc2)cc1)NCCc1cccc(Cl)c1` (centres undefined), for which the inhibition in experiment [1] was determined as 10.3%; in experiment [2], 6.78%; in experiment [3], 1.33%.

For `O=C(Nc1ccc(Cl)cc1)Nc1ccc(Cn2ncc(N3CCCNCC3)c(Cl)c2=O)cc1`, the inhibition was 2.02% in experiment [1], 5.96% in experiment [2] and 2.56% in experiment [3].

For the compound `Clc1ccc(C=NN=c2cc[nH]c3ccccc23)cc1`, the values for the inhibition in experiment [1], in experiment [2] and in experiment [3] were 9.89%, 8.46% and 6.25%, respectively.

With `N#CCSc1nnc(-c2ccccc2)c2ccccc12`, the inhibition in experiment [1] was 2.6%; in experiment [2] it was 9.44%; in experiment [3] it was -0.1%.

Take `O=C(CCC1CCCCC1=O)c1ccccc1` (centres undefined): the inhibition is 3.73% in experiment [1], 2.15% in experiment [2] and 1.52% in experiment [3].

With `FC(F)(F)COc1ccc(CNCCCCCCNCc2ccc(OCC(F)(F)F)c3ccccc23)c2ccccc12`, the inhibition in experiment [1] came out at 113%; in experiment [2] it was 107%; in experiment [3] it was 108%.

Consider `CCn1cc(CN2CCCC(C(=O)Nc3ccc(-c4nc5ccccc5[nH]4)cc3)C2)c(C)n1` (centres undefined), for which the inhibition in experiment [1] worked out at 3.61%; in experiment [2], 4.26%; in experiment [3], 3.25%.

For the compound `O=C(CSc1nccn1C1CCCCC1)Nc1cc(C(F)(F)F)ccc1Cl`, the inhibition is 8.56% in experiment [1], 9.47% in experiment [2] and 7.3% in experiment [3].

`CN(Cc1ccccc1)C1CCCN(c2cc(NC(=O)c3ccc(F)cc3)ccn2)C1` (centres undefined): the inhibition is -0.91% in experiment [1], -2.04% in experiment [2] and 0.07% in experiment [3].

Regarding `CC(CCc1ccc(OCc2ccccc2)cc1)NCC(O)c1ccccc1` (centres undefined), the values for the inhibition in experiment [1], in experiment [2] and in experiment [3] were -1.32%, 0.43% and -0.69%, respectively.

For the compound `COc1ccc(-c2nonc2NC(=O)c2cccc(C)c2)cc1OC`, the inhibition was found to be 11.9% in experiment [1], 10.7% in experiment [2] and 10.1% in experiment [3].

For the compound `CC(Cc1ccc(OCC(=O)NCC2CCN(CCc3cccc(Cl)c3)CC2)cc1)NCCc1cccc(Cl)c1` (centres undefined), the inhibition in experiment [1] amounted to 3.07%; in experiment [2] it was 4.09%; in experiment [3], 1.92%.

For `CC[C@H](C)CNC(=O)c1ccnc(-c2cccc(CN(C)C3CCN(C)CC3)c2)c1`, the inhibition in experiment [1] was 1.42%; in experiment [2], 2.4%; in experiment [3] it was 2.59%.

As to `CCC(CC)n1cc2c(ccc3nc(N)nc(N)c32)n1`, the inhibition in experiment [1] was -1.92%; in experiment [2] it was -0.91%; in experiment [3] it was -4.05%.

`COc1ccc(-n2cc(C(=O)c3cc(Br)ccc3O)cc(C#N)c2=O)cc1Cl`: the inhibition turned out to be 3.4% in experiment [1], 1.9% in experiment [2] and 0.95% in experiment [3].

As to `c1cc(CN2CCCCC2)cc(-c2ccc(-c3nc4ccccc4[nH]3)cc2)c1`, the inhibition in experiment [1] is -0.4%; in experiment [2], 2.76%; in experiment [3], -1.06%.

On to `CNC(=O)c1cnc(Nc2ccc(N3CCN(C)CC3)cc2)nc1Nc1cccc([N+](=O)[O-])c1`, for which the inhibition in experiment [1] is 2.86%; in experiment [2], -0.17%; in experiment [3], 1.22%.

In the case of `CCOC(=O)c1ccc(N2CCCCC2)c(NC(=O)C(Cl)(Cl)Cl)c1`, the inhibition was -2.66% in experiment [1], -0.39% in experiment [2] and -1.19% in experiment [3].

As for `O=C(Cc1ccsc1)NCC(c1ccccc1Cl)c1c[nH]c2ccccc12` (centres undefined), the inhibition in experiment [1] amounted to 6.27%; in experiment [2], 5.24%; in experiment [3], 4.67%.

For `C=CCN1CCC(N(Cc2cccc(Oc3ccccc3)c2)C(=O)C(c2ccccc2)c2ccccc2)CC1`, the figures for the inhibition in experiment [1], in experiment [2] and in experiment [3] were -1.05%, -2.14% and -2.94%, respectively.

Regarding `COc1ccc2nc(NC(N)=NC(=O)Nc3ccccc3)nc(C)c2c1`, the inhibition in experiment [1] came out at 2.55%; in experiment [2], 2.15%; in experiment [3], 0.15%.

As for `CC(C)CNC(=O)CN1C(=O)C(c2ccccc2)(c2ccccc2)N=C1N`, the inhibition in experiment [1] is 4.76%; in experiment [2] it was 4.66%; in experiment [3], 2.29%.

In the case of `CCNc1c2ccc(Cl)cc2nc2ccc(OC)cc12`, the inhibition in experiment [1] stood at 2.46%; in experiment [2], 4.37%; in experiment [3], 1.15%.

`Cc1ccc(NC(=O)c2ccc(CN3CCCN(CCC(C)C)CC3)cc2)cc1C`: the results for the inhibition in experiment [1], in experiment [2] and in experiment [3] were 14.1%, 14.9% and 15.6%, respectively.

As to `O=C(Nc1ccc(-c2cccc(-c3nc4cc(C(F)(F)F)ccc4[nH]3)c2)cc1)c1ccncc1`, the figures for the inhibition in experiment [1], in experiment [2] and in experiment [3] were 0.97%, 1.99% and 1.87%, respectively.

For the compound `O=C(N[C@@H](CC1CCCCC1)C(=O)NC1CCCCCC1)c1ccc(O)c(-c2ccc(Cl)c(Cl)c2)c1`, the values for the inhibition in experiment [1], in experiment [2] and in experiment [3] were -0.25%, 1.39% and 0.88%, respectively.

With `O=c1cc(NCCCNCc2cccc(Oc3ccccc3)c2)[nH]c2ccccc12`, the inhibition in experiment [1] was found to be 4.28%; in experiment [2], 2.68%; in experiment [3], 3.25%.

With `O=C(NCc1cccc2ccccc12)c1ccc(CNC2CCN(Cc3ccccc3)CC2)cc1`, the inhibition worked out at 1.65% in experiment [1], 2.12% in experiment [2] and 4.22% in experiment [3].

As to `Cc1cc(N(CCN2CCCCC2)CCN2CCCCC2)nc(Nc2ccc(Cl)cc2)n1`, the inhibition was found to be 3.2% in experiment [1], 1.3% in experiment [2] and 2.83% in experiment [3].

Consider `O=C(/C=C/c1ccc(Cl)c(Cl)c1)NCCCCCN1CCC(NC(=O)Nc2ccc(Cl)c(Cl)c2)CC1`, for which the inhibition in experiment [1] is 1.02%; in experiment [2] it was -0.03%; in experiment [3], 0.09%.

As to `CCOC(=O)c1cnc2c(C(F)(F)F)cccc2c1Nc1ccc(O)cc1`, the inhibition stood at 10.8% in experiment [1], 8.44% in experiment [2] and 9.59% in experiment [3].

As to `Oc1c(C=Nn2cnnc2)sc2ccccc12`, the inhibition in experiment [1] was -0.72%; in experiment [2] it was 5.61%; in experiment [3], 11.2%.

Regarding `Cc1c(-c2ccc(C(=O)NC3CC(C)(C)NC(C)(C)C3)cc2)[nH]c2cc(Cl)c(Cl)cc12`, the inhibition in experiment [1] stood at 10.9%; in experiment [2], 8.08%; in experiment [3], 13.8%.

For `CN(C)c1cc(NN=Cc2cc(Cl)ccc2O)nc(N(C)C)n1`, the inhibition was 4.76% in experiment [1], 4.94% in experiment [2] and 2.54% in experiment [3].

`OC1(C(F)(F)F)CC(c2ccccc2)=NN1c1nncc(-c2ccccc2)n1` (centres undefined): the inhibition in experiment [1] amounted to 0.8%; in experiment [2] it was 0.53%; in experiment [3], 1.18%.

For `c1ccc2c3c([nH]c2c1)C(c1ccc2c(c1)CCO2)N(c1ncnc(N2CCN(CCCN4CCOCC4)CC2)n1)CC3` (centres undefined), the values for the inhibition in experiment [1], in experiment [2] and in experiment [3] were 8.79%, 3.13% and 1.89%, respectively.

On to `CCCCOC(=O)[C@H](CCC)NC(=O)c1ccc(NS(=O)(=O)c2ccc3nc(N)[nH]c(=O)c3c2)cc1`, for which the figures for the inhibition in experiment [1], in experiment [2] and in experiment [3] were 0.2%, -1.82% and 0.77%, respectively.

For `Cn1ccnc1CNC(=O)c1ccc(-c2cccc(-c3nc4cc(F)ccc4[nH]3)c2)cc1`, the inhibition in experiment [1] is -2.64%; in experiment [2], 0.96%; in experiment [3], 1.38%.

Turning to `COc1cc(/C=C/C(=O)NCC(CCNc2cc(=O)c3ccccc3[nH]2)NCc2cc(Br)cc(Br)c2)cc(OC)c1` (centres undefined), the inhibition in experiment [1] was 2.85%; in experiment [2], 3.71%; in experiment [3], 2.37%.

Consider `C[C@@H](NC(=O)c1nn(-c2ccc(Cl)cc2)c(=O)c2ccccc12)C(C)(C)C`, for which the results for the inhibition in experiment [1], in experiment [2] and in experiment [3] were 1.61%, 1.12% and 0.85%, respectively.

Take `CC(C)(C(=O)NCCC1CCN(CCCCCNC(=O)/C=C/c2ccc(Cl)c(Cl)c2)CC1)c1ccc(Cl)cc1`: the inhibition in experiment [1] worked out at 5.49%; in experiment [2], 4.45%; in experiment [3], 4.35%.

Consider `O=C(Nc1ccc(-c2csc3nccn23)cc1)c1ccc(Cl)cc1`, for which the inhibition in experiment [1] was 5.5%; in experiment [2], 4.05%; in experiment [3], -0.28%.

Regarding `CCC[C@@H]([C@@H](CC(C)C)C(=O)N[C@@H](CCCCNC(=O)c1cccc(OC)c1)C(=O)Nc1nccs1)N(O)C=O`, the values for the inhibition in experiment [1], in experiment [2] and in experiment [3] were 8.94%, 10.2% and 5.1%, respectively.

In the case of `CC(C)c1ccc(NC(=O)c2ccc(CN3CCCN(CC4CCCCC4)CC3)cc2)cc1`, the inhibition in experiment [1] was found to be 3.95%; in experiment [2], 2.01%; in experiment [3], 5.69%.

As to `COc1cc(C(C)C)nc2ccc(NC(=O)c3ccc(C(=O)Nc4ccc5nc(C(C)C)cc(OC)c5c4)cc3)cc12`, the inhibition is 6.44% in experiment [1], 5.94% in experiment [2] and 3.76% in experiment [3].

For the compound `COc1ccc(Nc2ncc3c(-c4cccc(NC(=O)Cc5ccc(F)cc5)c4)c[nH]c3n2)cc1OC`, the inhibition in experiment [1] is 2.27%; in experiment [2], 2.59%; in experiment [3], 2.37%.

Take `COc1ccc(C2CC(c3cccs3)=NN2C(=O)c2ccco2)cc1OC` (centres undefined): the inhibition in experiment [1] worked out at 5.38%; in experiment [2], 4.8%; in experiment [3], 4.31%.
